The full list was thinned out, with hits kept by preference.
Artemis endo inh = Artemis endonuclease inhibitors, primary screen, biochemical, fluorescence intensity, FAM/BHQ-1 hairpin substrate. Protein artemis (Homo sapiens), Q96SD1. recombinant Artemis, quenched FAM hairpin cleavage fluorescence. inhibition, % at 10 µM. 30,000 tested, 0.78% active;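 active = at 10 µM dose, at least 30% inhibition, measured as corrected fluorescence normalized to stimulator and neutral control wells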
Target sequence (Q96SD1 whole entry, looked up): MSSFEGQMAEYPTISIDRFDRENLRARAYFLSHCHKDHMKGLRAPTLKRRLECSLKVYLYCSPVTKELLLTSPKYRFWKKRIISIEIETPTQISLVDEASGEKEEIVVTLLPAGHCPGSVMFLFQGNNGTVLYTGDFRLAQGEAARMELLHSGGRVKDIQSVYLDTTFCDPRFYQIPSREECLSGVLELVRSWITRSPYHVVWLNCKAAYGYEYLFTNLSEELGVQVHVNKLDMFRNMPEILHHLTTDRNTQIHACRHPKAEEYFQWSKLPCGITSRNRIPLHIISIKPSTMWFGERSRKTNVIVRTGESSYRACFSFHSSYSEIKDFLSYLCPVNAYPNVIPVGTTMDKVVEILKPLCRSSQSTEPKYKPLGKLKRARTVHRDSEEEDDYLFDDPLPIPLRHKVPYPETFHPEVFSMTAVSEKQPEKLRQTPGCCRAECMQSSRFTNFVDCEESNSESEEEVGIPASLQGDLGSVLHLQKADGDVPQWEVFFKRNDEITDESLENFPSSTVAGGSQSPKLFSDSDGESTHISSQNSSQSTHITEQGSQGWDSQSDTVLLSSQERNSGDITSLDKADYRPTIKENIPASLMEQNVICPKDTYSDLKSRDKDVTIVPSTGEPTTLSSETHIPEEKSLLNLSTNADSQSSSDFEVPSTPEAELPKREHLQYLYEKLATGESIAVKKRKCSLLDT
Starred values were filed as active, the others as inactive.

SMILES	Artemis endo inh
O=c1c2ccccc2nc(-c2ccco2)n1/N=C/c1ccccc1O	-2
c1cncc(-c2nnc3sc(C4CCCCC4)nn23)c1	2
N#Cc1ccccc1Cn1cc(C#N)c2ccccc21	10
Clc1ccc(SCc2cc(-c3ccc(Cl)cc3)on2)cc1	6
Cc1sc2ncnc(NCC(c3ccco3)N3CCCC3)c2c1C (stereo unspecified)	7
CC(C)n1c(=N)c(C(=O)NCCc2ccccc2)cc2c(=O)n3ccccc3nc21	2
CCCCNC(=O)C(=O)NC(C)CCc1ccccc1 (stereo unspecified)	4
Cc1cc(S(=O)(=O)Nc2nc(CN3CCOCC3)nc3sc4c(c23)CCCC4)ccc1F	-6
Cc1ccc(/C=C/C(=O)O)cc1S(=O)(=O)N(CCO)CCO	2
COc1ccccc1C(=O)OCc1c(F)cccc1Cl	-3
CCOC(=O)/C(N)=C/c1ncc(C(F)(F)F)cc1Cl	1
CCn1c(C)c(C(C)=O)c(SC)nc1=S	-7
Cc1ccc(N(CC(=O)N/N=C/c2cccs2)S(C)(=O)=O)cc1Cl	-5
O=C(Nc1cccc(C(F)(F)F)c1)N(Cc1ccc(Cl)cc1)CC(O)C(F)(F)F (stereo unspecified)	1
Cc1c(Cl)cccc1Nc1nc(N)nc(CN2CCCCCC2)n1	4
C=CCSc1nnc2c(n1)OC(c1c(C)[nH]n(-c3ccccc3)c1=O)Nc1ccccc1-2 (stereo unspecified)	-6
Nc1ccc2oc(-c3cccc4ccccc34)nc2c1	-2
CCNC(=S)N(Cc1ccc2c(c1)OCO2)C1CC(=O)N(c2ccc(F)cc2)C1=O (stereo unspecified)	-3
Cc1nn(-c2ccccc2)c(C)c1/C=N\NS(=O)(=O)c1ccc(Cl)cc1	1
CN(C)S(=O)(=O)c1ccc(C(=O)OCC(=O)c2ccc(OC(F)F)cc2OC(F)F)cc1	-13
CC(CC1C(C#N)=C(N)SC(N)=C1C#N)c1ccccc1 (stereo unspecified)	2
CCSC1=N/C(=C\c2ccc(-c3ccccc3[N+](=O)[O-])o2)C(=O)S1	34*
Oc1ccc2ccccc2c1C=NC12CN3CCN(CN(C3)C1)C2	41*
CC(C)NC(=O)/C(=C/c1ccco1)c1ccccc1	-7
O=C(N/N=C\c1ccc(Cl)s1)c1cccs1	1
SMILES	Artemis endo inh
COc1cc2c(C#N)c(N3CCN(c4ccccc4OC)CC3)nc(N)c2c(N)n1	45*
CN1CCN(CCC(=O)Nc2ccc3c(c2)OCO3)CC1	2
N=c1c(C(=O)NCc2ccc(F)cc2)cc2c(=O)n3ccccc3nc2n1Cc1ccco1	29
Cc1ccc(-c2cc(C(=O)NCc3ccco3)c3ccccc3n2)o1	11
CC(C)(C)c1cc(/C=N/NC(=O)Cc2nc3ccccc3[nH]2)cc(C(C)(C)C)c1O	32*
COc1ccc([N+](=O)[O-])cc1NC(=S)NC(NC(=O)C(c1ccccc1)c1ccccc1)C(Cl)(Cl)Cl (stereo unspecified)	5
Cc1cccc(C)c1OCC(=O)N/N=C/c1ccc2c(c1)OCO2	-5
Cc1ccc(C(=O)N2CCN(c3ccc([N+](=O)[O-])c(NCc4ccco4)c3)CC2)cc1	31*
S=C(NCc1ccco1)N1CCN(Cc2ccc(Cl)cc2Cl)CC1	0
O=S(=O)(NC(=NC1CCCC1)C(F)(F)F)c1ccccc1	-14
Cc1ccc(CNC(=O)C2CC(=O)N(c3ccc(OCC(=O)N4CCCC4)cc3)C2)cc1 (stereo unspecified)	-4
COc1ccc(NC(=S)Nc2ccc(OCc3ccccc3)cc2)cc1OC	-3
O=C(N/N=C/c1ccc([N+](=O)[O-])o1)c1cc(-c2cccc(Br)c2)nc2ccccc12	39*
COc1ccc(-c2nnn(CCc3nn[nH]n3)n2)cc1	-7
O=C(Nc1nc(-c2cccs2)c(-c2ccccc2)s1)c1ccco1	11
Cc1ccc(-c2cc(C(=O)NCCCn3ccnc3)c3cc(Br)ccc3n2)o1	31*
CSc1nc2nc(-c3ccccc3)cc(=O)n2[nH]1	-2
COc1ccc(C(=O)/C=C/N(C)C)cc1OC	3
Cc1ccc(C2NNC(=O)C2NC(=O)c2ccccc2)cc1 (stereo unspecified)	7
CCN1CCN(C(=O)CN2C(=O)c3cccc4cccc2c34)CC1	-10
CC(=O)Nc1cccc(NC(=O)c2sc3ncn(CC(=O)N4CCCCC4)c(=O)c3c2C)c1	7
O=C(Nc1cccc([N+](=O)[O-])c1)C12CC3CC(C1)CC(n1cnc([N+](=O)[O-])n1)(C3)C2	-3
CCn1c(SCC(=O)c2ccc(O)c(O)c2)nnc1-c1ccccc1OC	30*
CNCC(O)Cn1c(C(F)(F)F)nc2ccccc21 (stereo unspecified)	-4
COCC(C)NCc1ccccc1C (stereo unspecified)	-12
SMILES	Artemis endo inh
c1ccc(-c2nc(NCc3ccco3)c3ccccc3n2)nc1	64*
Cc1ccc(SCC(=O)Nc2cccc(NC(=O)c3ccco3)c2)cc1	0
CCN(CC)c1ccc(/C=N/Nc2nc3ccccc3[nH]2)c(O)c1	38*
COc1ccc(-c2cc(CNC(=O)CN(C)Cc3ccccc3)on2)cc1	-4
CCn1ncc(/C=N/NS(=O)(=O)c2ccc(Cl)cc2)c1C	-13
Oc1ccccc1-c1nc(N2CCN(Cc3ccccc3)CC2)c2ccccc2n1	13
CCN(CC)C(=O)C(=O)N/N=C/c1cccs1	53*
CCCc1cc2c(cc1NC(=O)c1ccc(Br)cc1)OCO2	4
Cc1ccc(CC(=O)Nc2ccccc2N2CCOCC2)cc1C	4
CSc1nc2ccc(NS(=O)(=O)c3ccc4c(c3)OCCO4)cc2s1	34*
CCn1c(=O)c(C(=O)NCc2ccccn2)c(O)c2ccccc21	-5
O=C1CCCN1CC(CN1CCOCC1)Sc1nc2ccccc2c(=O)n1-c1ccccc1 (stereo unspecified)	33*
Cc1cc(C)n(-c2nc(NCCCO)c3c4c(sc3n2)CCCC4)n1	33*
CCNC(=O)NC(=O)CSc1nc2ccccc2n1CCOC	-3
CSc1nc2ccc(S(=O)(=O)NC3CCCCC3)cc2s1	1
Cc1cc(NC(=O)CSc2nc3ccccc3c(=O)n2-c2ccccc2)no1	-6
N#Cc1nc(-c2ccc(OCc3ccccc3)cc2)oc1NCc1ccco1	-5
O=C(Nc1c(C(=O)Nc2cccc3ccccc23)cnn1-c1ccccc1)c1ccco1	10
O=C(CSc1nc(-c2ccccc2)c(-c2ccccc2)[nH]1)NCCN1C(=O)CSC1=O	-2
O=C(Nc1ccc2nc(-c3ccco3)c(-c3ccco3)nc2c1)NC1CC1	50*
CCC(C)NC(=O)c1ccccc1NC(=O)COc1ccc(OC)cc1 (stereo unspecified)	2
CCOC(=O)c1sc(N(Cc2ccccc2)C(=O)CSc2nnc(C3CC3)n2N)nc1C	0
CCOC(=O)C1=C(c2cccc(Oc3ccccc3)c2)NC(=S)NC1C (stereo unspecified)	-2
COc1ccc(OC)c(NC(=O)CSC2=NCCS2)c1	-10
Nc1ccc2nc(-c3ccccn3)[nH]c2c1	45*
CS(=O)(=O)N(CCc1ccccc1)CC(=O)NCC1CCCO1 (stereo unspecified)	-5
O=C(c1ccccc1)c1nn(-c2ccccc2)c(=O)cc1C(F)(F)F	-4
CC(=O)C(Sc1nc(NC(C)(C)C)nc(N(C)C)n1)C(C)=O	7
CC1CCCCN1S(=O)(=O)c1ccc(C(=O)Nc2nnc(-c3ccccc3Cl)o2)cc1 (stereo unspecified)	32*
COc1ccc(C(=O)Nc2ccc(Cl)cc2C(=O)N2CCCC(C)C2)cc1 (stereo unspecified)	5

Compound activity (PubChem BioAssay)
